The list is not random: actives were taken first. Their share in the collection is about 6.5%.
TGFb SMAD3 inh: TGF-b pathway inhibition | HepG2 CAGA-GFP TGF-b/SMAD3 reporter, GFP fluorescence, 18 h; TGF-beta stimulated, 500 pg/mL final | Potency, µM (highest dose often 46.1 µM), for the others: at the top dose activity, negative = inhibition, usual class: inhibitors | actives 1.2% (n = 410,000); further: potency means the concentration at half of the fitted maximal effect; on the % scale 0 is the no-effect control and ±100 the full control effect; nearly all actives have a fitted effect of over 65% in size
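Read-out: total well GFP (ex488/em500-530) summed from mean per-cell fluorescence. Cells: HEPG2 CAGA-GFP, 1% FBS DMEM, 18 h at 37 degrees C with 500 pg/mL final TGF-beta. Unstimulated wells served as the full-inhibition control; stimulated DMSO wells = 0%.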
HepG2 viability: HepG2 cytotoxicity, counter-screen for TGF-b inhibitors; HepG2 CAGA-GFP viability, ATP luminescence, 18 h; Potency, µM (doses to about 46.1 µM), without a hit: top-dose activity change, negative = cytotoxicity, most hits filed as cytotoxic; actives 0.76% (n = 410,000); further: potency means the concentration at half of the fitted maximal effect
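CellTiter-Glo luminescence gave cytotoxicity after 18 hours at 37 degrees C. The cells were HepG2 CAGA-GFP in 1% FBS DMEM, stimulated with 500 pg/mL TGF-beta after compound addition. %Activity was normalised to no-cell wells (complete cell-killing) and DMSO (no toxicity), and curves were fitted and classified.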
HT1080 IDH1KD tx: toxicity to HT-1080 IDH1 knockdown cells (counter line); HT-1080 IDH1 knockdown viability, ATP luminescence, 48 h; Potency, µM (top dose mostly 46.1 µM), without a hit: at the highest dose activity, negative = toxicity, hits mostly cytotoxic; actives 2% (n = 360,000);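 further: potency means the concentration at half of the fitted maximal effect; 0% = DMSO wells and -100% = cell-free medium wells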
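Luminescent ATP read-out (CellTiter-Glo, 10 min at room temperature) after 48 h compound exposure at 37 °C gave viability of IDH1-knockdown HT-1080 cells. Activity was normalised to DMSO and cell-free wells, then fitted as concentration-response curves.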
Giardia killer: Giardia lamblia killing; actives 0.15% (n = 340,000); activity change, % at 7.66 µM, hits read low; Giardia lamblia trophozoite viability; in the data active means activity change below about -80%; inconclusive means between about -30% and that limit;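 further: parasites exposed to compound for two days anaerobically before the ATP read; on the % scale 0 is the no-effect control and ±100 the full control effect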
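Anaerobic 48 hrs incubation at 37 deg C of 100 trophozoites/well with test compounds; ATPLite 1-Step luminescence, 15-30 min RT, reports cellular ATP as viability.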
HT1080-NT tox: kills 2HG-producing HT-1080-NT fibrosarcoma cells | HT-1080-NT fibrosarcoma viability, CellTiter-Glo ATP luminescence, 48 h | Potency, µM (highest dose often 46.1 µM), for the others: top-dose activity, negative = less viability, actives largely listed as cytotoxic | actives 1.6% (n = 360,000);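 further: NT is the 2HG producing partner of a matched IDH1 knockdown line; potency means the concentration at half of the fitted maximal effect; 0% = DMSO-treated cells and -100% = media-only wells without cells; nearly all actives have a fitted effect of over 55% in size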
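Compounds were tested in concentration-response format on HT-1080-NT cells for 48 hours at 37 degrees C. Cell viability came from CellTiter-Glo luminescence; curves were classified by r2, response magnitude and activity.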
IL-1B inflam inh: blocks inflammasome-driven IL-1 beta release; THP-1 LPS/ATP IL-1B secretion, AlphaLISA, 16 h; hits give low values; activity change, % at 57.5 µM; actives 4.7% (n = 360,000); AID 743279; in the data active means activity change below about -50%; inconclusive means mostly about -30% to -49%; further: on the % scale 0 is the no-effect control and ±100 the full control effect
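THP-1 cells pretreated 1 hr with compounds (up to 57.5 uM final), then stimulated with LPS (250 ng/mL final) plus ATP (1.25 mM final); secreted IL-1B measured by AlphaLISA after 16 hr, decreased signal indicating inhibition.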
The depositor's hits bear a star; ? = inconclusive; / = not tested or not shown; [ ] = dose if it differs, or a comment. Unless noted, the call rests on the fitted dose curve; in most records, active means well fitted curve in the direction sought with a large enough effect; inconclusive means small, poorly fitted or top-dose-only effect, or another doubt; inactive means no such curve, though single readings can be large; an effect the other way counts as inactive or inconclusive.

SMILES | TGFb SMAD3 inh | HepG2 viability | HT1080 IDH1KD tx | Giardia killer | HT1080-NT tox | IL-1B inflam inh
COc1ccc2ccccc2c1CNC(C)c1ccccc1 (configuration not stated) | 4.5% | -29.5% | ? | 27.2 | -26.7% | -55.2*
Cc1cc(-c2ccccc2)nc2cc(C(=O)N(Cc3ccccc3)Cc3ccccc3)nn12 | ? | -0.5% | 16.4µM* | 5.0 | ? | -16.4
CCN(C(=O)CCc1nc(-c2ccc(C)cc2)no1)c1cccc(C(F)(F)F)c1 | ? | -11.0% | / | / | / | /
O=C(O)c1cccc(Cn2c(Cl)c(/C=N/Nc3ccccc3)sc2=O)c1 | -11.6% | -18.8% | 5.8µM* | 5.9 | ? | -0.5
CCOC(=O)C1=CCC(c2ccccc2)N(S(=O)(=O)c2ccccc2)C1 (configuration not stated) | -25.9% | -29.5% | -18.4% | / | -15.6% | -1.0
CCn1cc([N+](=O)[O-])c(C(=O)N2N=C(c3ccc(O)c(OC)c3)CC2c2ccccc2O)n1 (configuration not stated) | ? | -7.0% | ? | 7.2 | -22.1% | -23.1
COc1ccc(C(C)NC(=O)Cc2ccc(Br)cc2)cc1 (configuration not stated) | 1.2% | -7.3% | 1.7% | 9.9 | -14.0% | -1.3
Cc1nn(Cc2ccc(F)cc2)c(C)c1NC(=O)c1cc(-c2ccc3c(c2)OCO3)on1 | 17.6% | -13.3% | 2.4% | 24.0 | ? | 6.8
Cc1ccc(-c2ccc(=O)n(Cc3cccc(Br)c3)n2)cc1 | 0.0% | -2.6% | -12.1% | -20.0 | -22.0% | -77.6*
CC(C)c1ccc(O)c(NC(=S)NC(=O)c2ccc3c(c2)OCO3)c1 | 14.1µM* | -84.0% | 14.6µM* | -5.9 | ? | 0.0
CC1CCCCN1CCNC(=O)c1cc2c(=O)n(C)c3ccccc3c2n1C (configuration not stated) | 12.4% | -18.2% | -11.6% | -12.2 | -10.9% | -55.0*
O=C(Nc1cccc2c1CCCC2)c1cc([N+](=O)[O-])ccc1Cl | ? | -46.0% | 20.6µM* | -6.9 | 16.4µM* | ?
CCOC(=O)C(=NC(C)CC)NNc1cccc(C(F)(F)F)c1 (configuration not stated) | ? | -20.9% | -7.0% | -15.0 | -7.6% | -5.8
Cc1cccc(NC(=S)NC2CCCC2)c1 | -15.6% | 8.3% | 27.0% | -12.5 | 18.9% | 28.6
FC(F)(Cl)c1nnc2ccc(Cl)nn12 | -22.9% | -5.4% | ? | -2.9 | ? | 43.7
Cc1ccc(S(=O)(=O)N2CCN(C(=O)Cn3cnc4c3c(=O)n(C)c(=O)n4C)CC2)cc1C | 0.2% | 0.6% | 3.6% | -23.7 | 3.4% | -23.5
Cc1c(C(=O)N/N=C/c2ccccc2)[nH]c2ccc(Cl)cc12 | ? | -30.7% | 14.6µM* | 11.2 | 18.4µM* | 29.0
CCCCN(CC)C(=O)Cn1c(=O)n(-c2ccc(OCC)cc2)c(=O)c2c3c(sc21)CCCC3 | -3.6% | 4.6% | / | / | / | /
CCCCN(C)c1c(C)nc2ccc(C(=O)Nc3cc(-c4ccccc4)ccc3OC)cn12 | ? | 12.6µM* | ? | / | ? | ?
COc1ccc(CCNC(=O)c2ccc(Cn3c(=O)c4ccccc4n(Cc4cccc(Cl)c4)c3=O)cc2)cc1OC | ? | -19.0% | / | / | / | /
CCOC(=O)c1ccc2nc(NC(=O)c3cccs3)sc2c1 | 14.8% | -36.7% | ? | -10.1 | -20.1% | -21.4
C=CCNc1nc(NCCOC)c2sc(-c3ccccc3)cc2n1 | ? | -43.1% | ? | / | ? | -112.9*
c1ccc(CNCCCn2cnc3c(OCc4ccccc4)ncnc32)cc1 | 17.4% | -8.0% | -11.3% | 8.9 | -1.6% | -11.6
CC1=NN(c2ccc(C)c(C)c2)C(=O)/C1=C/c1ccc2c(c1)n(C)c(=O)n2C | -2.8% | 0.4% | 4.2% | -2.2 | 4.6% | 4.8
CC(C)(C)NC(=O)CSC(=Nc1ccc(F)cc1)NC#N | 2.6% | -30.7% | 1.3% | -8.5 | 4.4% | -96.9*
SMILES | TGFb SMAD3 inh | HepG2 viability | HT1080 IDH1KD tx | Giardia killer | HT1080-NT tox | IL-1B inflam inh
CSc1ncnc2c1cnn2-c1ccc(C)cc1C | ? | -23.9% | 6.6% | 3.1 | 16.3% | 0.4
CC[C@@H](C)[C@@H]1CN([C@@H](C)CN2CCC[C@H]2CN2C(N)=NC[C@@H]2Cc2ccccc2)C(=N)N1CCc1ccc(Cl)c(Cl)c1 | -5.6% | 0.0% | -4.3% | -13.9 | ? | -25.4
Cc1ccc2sc(N(CCCN(C)C)C(=O)c3nc4ccccc4s3)nc2c1C | ? | -136.9% | 20.6µM* | -17.5 | ? | -28.8
Cc1ccc(-c2n[nH]c3c2C(c2ccccc2)N(c2ccc(C(=O)O)cc2)C3=O)cc1 (configuration not stated) | 4.4% | 6.2% | -29.1% | -8.3 | -26.5% | -5.6
Cc1cccc(Nc2nnc(SCC(=O)NC(=O)Nc3ccc4c(c3)OCCO4)s2)c1 | 2.6% | -6.0% | ? | 2.3 | 23.1µM* | 28.4
COc1ccccc1CNC(=O)c1ccccc1C(=O)NC(CC(C)C)C(=O)NCc1ccccc1OC (configuration not stated) | 0.9% | 1.7% | 13.7% | 33.9 | 0.5% | ?
CCN(CC)c1nc2ccccc2c(N)c1-c1ccccc1 | ? | -2.0% | ? | 6.0 | ? | -26.9
CCCCCOC(=O)Nc1ccc(S(=O)(=O)Nc2cccc([N+](=O)[O-])c2)cc1 | ? | -33.4% | ? | 15.2 | ? | -88.5*
CC(NCCCOc1cccc2ccccc12)c1ccccc1 (configuration not stated) | ? | 20µM* | ? | -9.1 | ? | -73.8*
CC(C)N(C(=O)[C@H]1CC(CC(=O)NCC23CC4CC(CC(C4)C2)C3)C(=O)N2CCc3c([nH]c4ccccc34)[C@]12C)C(C)C (some centres not stated) | 0.2% | -5.2% | 2.0% | 15.9 | -3.7% | -54.7*
COc1cc(NC(=O)C/C(C)=N/NC(=O)c2cccs2)c(OC)cc1Cl | -23.3% | -1.2% | -25.7% | -13.8 | ? | 11.8
OCCN(CCO)c1ncnc2c1sc1nc(N3CCOCC3)c3c(c12)CCCC3 | -10.6% | -12.7% | -14.4% | -2.2 | -18.1% | 0.9
COc1ccc(/C=N/NC(=O)COc2ccccc2-c2ccccc2)cc1 | ? | -83.2% | 0.82µM* | 29.5 | 2.31µM* | 106.1
O=C(c1ccc(Cl)cc1)C1CCCN(Cc2cnn(-c3ccccc3)c2)C1 (configuration not stated) | ? | -22.7% | ? | -10.8 | ? | -98.2*
COc1cc2[nH]c(=S)nc(NC3CCCCCC3)c2cc1OC | ? | -50.1% | ? | 9.4 | ? | -139.3*
Cc1ccc(/C=C/C(=O)NCCc2cccc(Cl)c2)o1 | 0.0% | 7.8% | ? | 4.5 | ? | -65.2*
COc1cccc(CN(C)C(=O)c2ccc(OCC(=O)Nc3cccc(C(F)(F)F)c3)c(OC)c2)c1 | -26.4% | -62.8% | ? | -18.1 | ? | -62.3*
Cc1ccc(/C=N/n2c(C3CCCCC3)n[nH]c2=S)cc1 | -11.4% | 0.8% | -2.5% | -4.9 | -24.7% | -14.9
